Laboratory results taken from publication PMC4336329 (PLoS ONE, 2015).
Out of some 310,000 compounds screened, about 14,000 (4.5%) showed an effect of 50% or more. Effects have a minus sign here. The full list was thinned out, with strong results kept by preference.

target: human ether-à-go-go-related gene (hERG) potassium channel (human, UniProt Q12809); experiment: primary screen, population patch clamp on CHO cells stably expressing hERG; higher = less effect of the substance
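Further: peak tail current of the secondary pulse compared with the same well before compound.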

Chain of human ether-à-go-go-related gene (hERG) potassium channel (Q12809 whole entry, looked up): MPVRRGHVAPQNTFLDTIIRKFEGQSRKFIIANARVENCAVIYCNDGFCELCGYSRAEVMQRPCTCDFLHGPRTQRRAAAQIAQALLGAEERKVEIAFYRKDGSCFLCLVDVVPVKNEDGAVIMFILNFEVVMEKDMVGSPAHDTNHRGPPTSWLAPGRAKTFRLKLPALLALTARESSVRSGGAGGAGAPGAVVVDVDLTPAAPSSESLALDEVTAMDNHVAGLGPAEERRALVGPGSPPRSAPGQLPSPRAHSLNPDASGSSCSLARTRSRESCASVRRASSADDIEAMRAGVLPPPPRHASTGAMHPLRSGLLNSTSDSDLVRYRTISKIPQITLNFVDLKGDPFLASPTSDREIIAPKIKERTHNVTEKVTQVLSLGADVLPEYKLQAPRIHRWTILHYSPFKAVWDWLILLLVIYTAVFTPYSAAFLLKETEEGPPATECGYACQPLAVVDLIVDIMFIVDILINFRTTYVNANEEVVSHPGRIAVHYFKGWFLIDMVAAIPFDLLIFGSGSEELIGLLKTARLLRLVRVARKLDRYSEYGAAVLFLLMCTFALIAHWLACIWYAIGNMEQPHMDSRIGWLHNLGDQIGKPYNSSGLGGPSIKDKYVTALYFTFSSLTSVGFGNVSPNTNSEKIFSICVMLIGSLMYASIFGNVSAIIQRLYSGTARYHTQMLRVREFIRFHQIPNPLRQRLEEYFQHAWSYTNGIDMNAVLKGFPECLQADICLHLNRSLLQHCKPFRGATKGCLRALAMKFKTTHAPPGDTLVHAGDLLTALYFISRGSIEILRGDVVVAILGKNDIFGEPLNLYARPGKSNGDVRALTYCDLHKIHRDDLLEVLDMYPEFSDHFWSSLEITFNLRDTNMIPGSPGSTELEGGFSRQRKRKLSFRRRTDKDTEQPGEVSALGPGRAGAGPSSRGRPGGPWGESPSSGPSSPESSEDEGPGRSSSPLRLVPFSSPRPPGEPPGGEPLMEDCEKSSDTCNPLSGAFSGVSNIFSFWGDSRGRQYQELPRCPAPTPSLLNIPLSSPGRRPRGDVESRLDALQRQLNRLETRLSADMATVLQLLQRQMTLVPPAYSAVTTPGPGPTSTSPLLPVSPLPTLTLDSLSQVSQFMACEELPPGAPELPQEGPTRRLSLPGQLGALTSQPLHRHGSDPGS

Row | SMILES | hERG current change (%, negative = inhibition) at 10uM [%]
1 | Cc1ccc(C(=O)NC2CCCN(c3ccc(C(F)(F)F)cn3)C2)cn1 (stereo not shown) | -2.75
2 | CCc1nc(N2CCN(C(=O)c3ccco3)CC2)c2c3c(sc2n1)CCCC3 | -65.3
3 | CCCCCc1ccc(CC(=O)O)cc1 | 11.4
4 | O=S(=O)(c1ccccc1)C(/C=N\O)/C=C/c1ccccc1 (stereo not shown) | 4.57
5 | O=C(c1ccc2c(c1)OCO2)C1CCCN(Cc2ccc3cccc(F)c3n2)C1 (stereo not shown) | -87
6 | COc1ccc(F)cc1C(=O)C1CCCN(Cc2cnc(C)s2)C1 (stereo not shown) | -21
7 | COc1ccc(/C=C/C(=O)Oc2ccc(C)cc2)cc1 | -14.4
8 | CCc1ccc(Nc2n[n+](-c3ccccc3)c(-c3c(Cl)cccc3Cl)s2)cc1.[Cl-] | -27.5
9 | Cc1nnsc1S(=O)c1ccc(Br)cc1 (stereo not shown) | -1.16
10 | CC1=NCCc2c1[nH]c1ccccc21 | -22.7
11 | O=C(O)c1ccc(COc2ccccc2/C=C2\NC(=O)N(Cc3ccccc3)C2=O)cc1 | 24.5
12 | CCCn1c(N2CCC(Cc3ccccc3)CC2)nc2c1c(=O)[nH]c(=O)n2C | -51.2
13 | O=C(NCCc1cccnc1)C1CCC(=O)N(Cc2cccc(C(F)(F)F)c2)C1 (stereo not shown) | -8.64
14 | COc1ccc(C(=O)N2CCC(n3nnc4cc(F)ccc43)CC2)cc1OC | -61.6
15 | O=C(c1cc(-c2ccco2)nc2ccccc12)N1CCN(Cc2ccccc2)CC1 | -42.8
16 | CC1CCc2nc3ccc(S(=O)(=O)N4CCC(C(=O)NCc5ccccc5Cl)CC4)cc3c(C(=O)O)c2C1 (stereo not shown) | 7.04
17 | CC(=O)C(Sc1nc(N(C)C)nc(N(C)C)n1)C(=O)Nc1ccccc1 (stereo not shown) | -3.04
18 | COCCCNCCCCOc1ccc(Br)cc1C.O=C(O)C(=O)O | -64.6
19 | CCCn1c(CC)nc([N+](=O)[O-])c1S(=O)(=O)c1ccccc1 | -23.8
20 | CCCNC(=O)CS(=O)Cc1nc(-c2ccccc2C)oc1C (stereo not shown) | 6.71
21 | Cc1ccc(-n2c(O)c(C=NC3CCS(=O)(=O)C3)c3ccccc3c2=O)cc1 (stereo not shown) | -3.54
22 | O=C(CSc1ccc2nnc(-c3ccccn3)n2n1)Nc1ccc(F)cc1 | -48.2

Row | SMILES | hERG current change (%, negative = inhibition) at 10uM [%]
23 | CCOC(=O)CN1C(=O)C(Sc2n[nH]c(-c3cccc(C)c3)n2)CCc2ccccc21 (stereo not shown) | 6.35
24 | Cl.O=C1c2cccc3cccc(c23)C(=O)N1CCN1CCN(CC(O)COCc2ccc(Cl)cc2)CC1 (stereo not shown) | -72.5
25 | COc1ccc(-c2n[nH]c(=S)n2-c2ccc(C)cc2)cc1 | 8.3
26 | Cc1ccc(CN2CCC(N3CCC(C(=O)NCC4CCCO4)CC3)CC2)o1 (stereo not shown) | -4.02
27 | O=C(CSc1nnc(CNc2ccc(F)cc2)o1)N1c2ccccc2Sc2ccccc21 | 11
28 | COC(=O)Cc1ccc(NC(=S)N2CCCC(CO)C2)cc1 (stereo not shown) | -63.2
29 | CCOC(=O)N1CCN(C(=O)COc2cccc3c2CCN(Cc2cccc(C)c2)C3=O)CC1 | -53.6
30 | COc1ccccc1N1CCN(C2CCCN(C(=O)c3cccc(-c4ccco4)c3)C2)CC1 (stereo not shown) | -36.1
31 | Cc1ccc(N2CCN(C(=O)c3cccs3)CC2)cc1C | 2.97
32 | OCC[C@H]1C[C@H](O)[C@@H](O)[C@@]2(CCCO2)O1 | 20.1
33 | Cc1ccn(CCC(=O)O)n1 | 26.6
34 | Cn1c2ccccc2c(=O)c2ccc(C#CC3(O)CCCCC3)cc21 | 1.63
35 | Cc1ccc(-c2nnc(N3CCN(C(=O)COc4cccc(C)c4)CC3)c3ccccc23)cc1 | -54.6
36 | CCOc1ccc(N2C(=O)CC(N3CCC(O)(c4ccc(Br)cc4)CC3)C2=O)cc1 (stereo not shown) | -49.1
37 | Cc1cc(=O)n(C)c(=O)n1CCCCCN1CCCC1.O=C(O)C(=O)O | 5.16
38 | CCC(=O)n1nc(-c2ccccc2)nc1NCc1ccccc1 | 10.9
39 | COC(=O)c1ccc2c(=O)n(Cc3ccc4c(c3)OCO4)c(SCC(=O)N3CCCC3)nc2c1 | -52.4
40 | Cc1ccccc1COc1ccc(-c2nn[nH]n2)cc1 | 13
41 | Cc1cc(F)ccc1N1CCC(N2CCN(C(C)C)C(CCO)C2)CC1 (stereo not shown) | -24.7
42 | COc1ccc(CNc2nnnn2C)cc1 | 20.9
43 | COc1cccc(Cn2c(=O)c3[nH]cnc3n(-c3ccccc3C)c2=O)c1 | -1.8
44 | CCOC(=O)C1CCN(C(=O)c2sc3nc(-c4ccccc4)cn3c2C)CC1 | -41

Row | SMILES | hERG current change (%, negative = inhibition) at 10uM [%]
45 | COc1ccc(C2Nc3ccccc3C(=O)N2NS(=O)(=O)c2ccc(C)cc2)c(OC)c1 (stereo not shown) | 3.22
46 | Cn1nnc2cc(C(=O)NCc3ccco3)ccc21 | 1.15
47 | CCOCCCNC(=S)Nc1ccc2nc(N3CCCC3)cc(C)c2c1 | -73.3
48 | Cc1nc2nc(C)c(CCC(=O)NCCC3=CCCCC3)c(C)n2n1 | 4.49
49 | Cc1ccc(CNC(=O)C2CCN(C(=O)Nc3ccccc3)CC2)cc1 | -16.3
50 | CC[C@H](C)C(N)c1cn([C@@H](CC(N)=O)C(=O)N2CCNCC2)nn1 (stereo partly shown) | -10.5
51 | Br.CC(C)(C)c1ccc(CN2C3=NCCCN3c3ccccc32)cc1 | -77.6
52 | CN1N=C(C(=O)N2CCN(c3ccc([N+](=O)[O-])cc3)CC2)CCC1=O | -73
53 | O=C1c2ccccc2C(=O)N1CSc1nnnn1-c1ccccc1 | -3.73
54 | O=C(O)c1ccc2c(c1)OCCCO2 | 4.27
55 | COc1cccc(C(=O)NCc2nnc(SCC(=O)Nc3nccs3)n2-c2cccc(C)c2)c1 | -18.3
56 | CCOC(=O)C1(Cc2ccccc2)CCCN(C2CCCC2)C1 (stereo not shown) | -2.87
57 | CC(=O)Nc1ccc(SC[C@H](CC(C)C)N2CCN(CCc3ccccc3)CCC2=O)cc1 | -59.1
58 | O=C(N/N=C/c1cc([N+](=O)[O-])ccc1O)C12CC3CC(CC(C3)C1)C2 | 8.39
59 | CCCCC1=CC2=CC(=O)C(C)(OC(=O)CC)C(=O)C2=CN1Cc1ccco1 (stereo not shown) | -32
60 | COc1ccccc1OCc1ccc(C(=O)NC(C)(C)C)o1 | 2.29
61 | COCCNC(=O)c1cc2ncc(Br)cn2n1 | 5.41
62 | CC(C)(Oc1ccc(Cl)cc1)C(=O)NC1CCN(Cc2ccccc2)CC1 | -70.4
63 | CCN=C(Nc1ccc(Cl)cc1)c1cccnc1 | -2.16
64 | CC(O)c1nc2cc([N+](=O)[O-])ccc2n1Cc1ccccc1 (stereo not shown) | 1.79
65 | CCOC(=O)CSc1nnc(-c2ccoc2C)n1-c1ccc(OCC)cc1 | -66.5
66 | CCOC(=O)c1c(C)sc2c1N(C(=O)CCl)c1cc(Cl)ccc1S2 | -3.3

Row | SMILES | hERG current change (%, negative = inhibition) at 10uM [%]
67 | COc1ccc(NC(C)=O)cc1S(=O)(=O)N1CCN(Cc2cccs2)CC1 | -3.53
68 | O=C(CN1CCN(Cc2ccc(F)cc2)CC1)NCc1ccccc1 | -27.5
69 | CC1CN(C(=O)CN2C(=O)NC3(CCCC3)C2=O)C(=Nc2cccc(S(=O)(=O)N(C)C)c2)S1 (stereo not shown) | -32
70 | COc1ccccc1/C=C/CN1CCC(n2nccc2NC(=O)C2CC2)CC1 | -59.1
71 | COc1cc(C(=O)NCc2ncccc2C)ccc1OC1CCN(C(C)=O)CC1 | 6.34
72 | CCCCNC(=O)c1cn(CC)c2ccc(S(=O)(=O)N3CCCCCC3)cc2c1=O | 7.01
73 | CNC(=O)NC(=O)CSc1nnc(-c2ccco2)n1Cc1ccccc1 | -8.53
74 | Cc1c(C(=O)OCC(=O)c2ccc3c(c2)OCCO3)oc2ccccc12 | 4.75
75 | Cc1c(CN2CCc3c([nH]c4ccccc34)C2C2CCCCC2)cnn1C (stereo not shown) | -38.7
76 | O=C(NC1CCCC1)c1ccc(CS(=O)(=O)Cc2ccccc2F)o1 | -7.89
77 | COc1ccc(C(=O)NCC(=O)OCC(=O)Nc2cc([N+](=O)[O-])ccc2F)cc1 | -23.4
78 | O=C(NC1CCCCC1)c1ccccc1NC(=O)C1CC(=O)N(c2ccc(Cl)cc2)C1 (stereo not shown) | 2.36
79 | COc1cccc(CNC(=O)CCC2CCCN(C(=O)c3ccoc3)C2)c1 (stereo not shown) | 24.9
80 | CCN(CC)C(=O)CSc1nc2c(sc(=S)n2Cc2ccco2)c(=O)n1-c1ccccc1 | -29.4
81 | COc1ccc2c(C(=O)c3ccc(Cl)cc3)n(CCCC(N)=O)[n+]([O-])c2c1 | -55.5
82 | COc1ccccc1C(=O)N/C(=C\c1ccc(Br)cc1)C(=O)N1CCCC1 | -48.6
83 | COc1ccc(NS(=O)(=O)c2cc(NC(=O)C3CC3)ccc2N2CCCCC2)cc1 | 9.99
84 | O=C(c1ccccn1)N1CCCC(N2CCN(c3cccc(C(F)(F)F)c3)CC2)C1 (stereo not shown) | -28.8
85 | COc1c(Cl)cc(Cl)cc1C(=O)Nc1ccccc1N1CCN(C(C)=O)CC1 | 3.01
